PubChem BioAssay (NCI)
The panel holds about 83,000 compounds, 20% with a hit somewhere; the sample as a whole holds those more often.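 Cells were grown in 96-well plates and exposed to the test compound at a single concentration for 48 hours; results are reported as percent growth, with values below 10 considered active.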 Activity calls are given as the source filed them.

What was measured:
Assay in all cases: NCI-60 one-dose screen, 48 h (100 = growth as untreated, 0 = no growth, -100 = all killed)
Conditions in all cases: 10 µM unless noted
DU-145 prostate = system: DU-145 prostate
K-562 leukemia = system: K-562 leukemia
MALME-3M melanoma = system: MALME-3M melanoma
MDA-MB-231 breast = system: MDA-MB-231 breast
RXF 393 renal = system: RXF 393 renal
SF-268 CNS = system: SF-268 CNS
SF-295 CNS = system: SF-295 CNS
UACC-257 melanoma = system: UACC-257 melanoma
M14 melanoma = system: M14 melanoma
HCT-15 colon = system: HCT-15 colon
HT29 colon = system: HT29 colon
SNB-75 CNS = system: SNB-75 CNS
SNB-19 CNS = system: SNB-19 CNS
U251 CNS = system: U251 CNS
PC-3 prostate = system: PC-3 prostate
SK-MEL-5 melanoma = system: SK-MEL-5 melanoma
UACC-62 melanoma = system: UACC-62 melanoma
LOX IMVI melanoma = system: LOX IMVI melanoma
SK-MEL-28 melanoma = system: SK-MEL-28 melanoma

Measured: growth

CS(=O)CCCCCN=C=S (centres undefined)
inactive: SF-295 CNS 51% | SNB-75 CNS 29.5% | SNB-19 CNS 28% | PC-3 prostate 32.4% | SK-MEL-5 melanoma 12.1%
active: DU-145 prostate 9.76% | K-562 leukemia -0.259% | MALME-3M melanoma -11.5% | MDA-MB-231 breast 9.17% | RXF 393 renal -34.7% | SF-268 CNS 8.94% | UACC-257 melanoma -6.89% | M14 melanoma 8.73% | HCT-15 colon -16.9% | HT29 colon -13.3% | U251 CNS 9.01% | UACC-62 melanoma -8.14% | LOX IMVI melanoma -38.7% | SK-MEL-28 melanoma 6.92%

C=C1CCC2C3(C)COC(c4ccc(SC)cc4)OC3CCC2(C)C1C/C=C1/C(=O)OCC1O (centres undefined)
inactive: DU-145 prostate 88.1% | K-562 leukemia 20.1% | MALME-3M melanoma 100% | MDA-MB-231 breast 87.9% | RXF 393 renal 42.6% | SF-268 CNS 88.7% | SF-295 CNS 81.9% | UACC-257 melanoma 91.5% | M14 melanoma 69.3% | HCT-15 colon 68.7% | HT29 colon 34.4% | SNB-75 CNS 73% | SNB-19 CNS 109% | U251 CNS 60.7% | PC-3 prostate 57.6% | SK-MEL-5 melanoma 65.3% | UACC-62 melanoma 66.3% | LOX IMVI melanoma 23.3% | SK-MEL-28 melanoma 104%

Cc1nc2nc(N)nc(N)c2nc1C
inactive: DU-145 prostate 110% | K-562 leukemia 100% | MALME-3M melanoma 99.9% | MDA-MB-231 breast 94% | RXF 393 renal 105% | SF-268 CNS 98.5% | SF-295 CNS 90.5% | UACC-257 melanoma 96.2% | M14 melanoma 90.9% | HCT-15 colon 98.6% | HT29 colon 102% | SNB-75 CNS 93.2% | SNB-19 CNS 95.1% | U251 CNS 99.5% | PC-3 prostate 92.7% | SK-MEL-5 melanoma 101% | UACC-62 melanoma 91.1% | LOX IMVI melanoma 101% | SK-MEL-28 melanoma 109%

C=C1CCC2C3(C)COC(C)(C)OC3CCC2(C)C1C/C=C1/C(=O)OCC1OC(C)=O (centres undefined)
active: K-562 leukemia 9.82% | RXF 393 renal -53.8% | LOX IMVI melanoma 8.63%
inactive: DU-145 prostate 42.4% | MALME-3M melanoma 71.9% | MDA-MB-231 breast 86.2% | SF-268 CNS 63.4% | SF-295 CNS 116% | UACC-257 melanoma 20.2% | M14 melanoma 19.3% | HCT-15 colon 33.8% | HT29 colon 18.4% | SNB-75 CNS 58% | SNB-19 CNS 110% | U251 CNS 36.7% | PC-3 prostate 56.4% | SK-MEL-5 melanoma 56.9% | UACC-62 melanoma 41.9% | SK-MEL-28 melanoma 69.6%

O=C1C[C@H](N2C(=O)c3ccccc3S2(=O)=O)C2CO[C@@H]1O2
inactive: DU-145 prostate 87.8% | K-562 leukemia 55.6% | MALME-3M melanoma 97.2% | MDA-MB-231 breast 110% | RXF 393 renal 86.8% | SF-268 CNS 102% | SF-295 CNS 93.7% | UACC-257 melanoma 84.3% | M14 melanoma 84.2% | HCT-15 colon 59.6% | HT29 colon 70.4% | SNB-75 CNS 91.3% | SNB-19 CNS 106% | U251 CNS 93.3% | PC-3 prostate 99.7% | SK-MEL-5 melanoma 96.2% | UACC-62 melanoma 100% | LOX IMVI melanoma 18.9% | SK-MEL-28 melanoma 66.1%

O=C(/C=C/c1ccc(Cl)cc1)/C=C/c1cc2ccccc2[nH]c1=O
active: HT29 colon -0.317% | LOX IMVI melanoma -44.5%
inactive: DU-145 prostate 79.3% | K-562 leukemia 10.1% | MALME-3M melanoma 14.3% | MDA-MB-231 breast 63.8% | RXF 393 renal 38.3% | SF-268 CNS 45.2% | SF-295 CNS 102% | UACC-257 melanoma 88.9% | M14 melanoma 60.3% | HCT-15 colon 69% | SNB-75 CNS 68.8% | SNB-19 CNS 83.4% | U251 CNS 11.7% | PC-3 prostate 48.8% | SK-MEL-5 melanoma 75.2% | UACC-62 melanoma 52.9% | SK-MEL-28 melanoma 76.1%

Clc1ccc(-c2nnc(COc3ccccc3Cl)o2)cc1
inactive: DU-145 prostate 95.6% | K-562 leukemia 74.7% | MALME-3M melanoma 72.4% | MDA-MB-231 breast 67.4% | RXF 393 renal 46.9% | SF-268 CNS 75.5% | SF-295 CNS 89.8% | UACC-257 melanoma 80.6% | M14 melanoma 76.4% | HCT-15 colon 81% | HT29 colon 71% | SNB-19 CNS 86.7% | U251 CNS 60.3% | PC-3 prostate 89.1% | SK-MEL-5 melanoma 91.4% | UACC-62 melanoma 79.7% | LOX IMVI melanoma 81.5% | SK-MEL-28 melanoma 85.1%
active: SNB-75 CNS 2.45%

CCN(CC)CCC(=O)c1ccc(OC)c2ccccc12
inactive: DU-145 prostate 116% | K-562 leukemia 43.9% | MALME-3M melanoma 104% | MDA-MB-231 breast 110% | RXF 393 renal 81.8% | SF-268 CNS 110% | SF-295 CNS 99.6% | UACC-257 melanoma 89.4% | M14 melanoma 90.1% | HCT-15 colon 107% | HT29 colon 109% | SNB-75 CNS 89.1% | SNB-19 CNS 87% | U251 CNS 95.4% | PC-3 prostate 102% | SK-MEL-5 melanoma 107% | UACC-62 melanoma 90.6% | LOX IMVI melanoma 86.8% | SK-MEL-28 melanoma 122%

COc1ccc(-c2cc(=O)[nH]c3c(OC)c4ccccc4c(OC)c23)cc1
inactive: MALME-3M melanoma 51.3% | MDA-MB-231 breast 35.6% | SF-268 CNS 34.8% | UACC-257 melanoma 73.8% | HCT-15 colon 26.3% | SNB-75 CNS 13.3% | SNB-19 CNS 50.5% | U251 CNS 23.8% | PC-3 prostate 14.8% | SK-MEL-5 melanoma 18.8% | UACC-62 melanoma 21.1% | LOX IMVI melanoma 46.9% | SK-MEL-28 melanoma 56.6%
active: DU-145 prostate 2.29% | K-562 leukemia 8.05% | RXF 393 renal 9.4% | SF-295 CNS 8.09% | M14 melanoma 1.54% | HT29 colon 2.07%

CCOC(=O)c1ccc2c(c1)nc(/C=C/c1ccc(Cl)cc1)n2-c1cc(C(C)(C)C)[nH]n1
inactive: DU-145 prostate 74.1% | K-562 leukemia 19.1% | MALME-3M melanoma 61.2% | MDA-MB-231 breast 52.5% | RXF 393 renal 21.3% | SF-268 CNS 54.6% | SF-295 CNS 56.2% | UACC-257 melanoma 67% | M14 melanoma 83.4% | HCT-15 colon 35.6% | HT29 colon 57.7% | SNB-19 CNS 77.6% | U251 CNS 50.5% | PC-3 prostate 62.1% | SK-MEL-5 melanoma 62.1% | UACC-62 melanoma 19.1% | LOX IMVI melanoma 39.9% | SK-MEL-28 melanoma 47.3%
active: SNB-75 CNS 0.573%

c1ccc2sc(SCCCn3ccnc3)nc2c1
inactive: DU-145 prostate 101% | K-562 leukemia 103% | MALME-3M melanoma 96.1% | MDA-MB-231 breast 89.6% | RXF 393 renal 95.2% | SF-268 CNS 98.4% | SF-295 CNS 97.4% | UACC-257 melanoma 87.3% | M14 melanoma 102% | HCT-15 colon 98.3% | HT29 colon 67% | SNB-75 CNS 117% | SNB-19 CNS 94% | U251 CNS 88.2% | PC-3 prostate 80.1% | SK-MEL-5 melanoma 92.1% | UACC-62 melanoma 87.8% | LOX IMVI melanoma 96.5% | SK-MEL-28 melanoma 109%

O=C1CC(c2nc3ccccc3s2)CN1C1CCCCC1 (centres undefined)
inactive: DU-145 prostate 104% | K-562 leukemia 96.7% | MALME-3M melanoma 90.8% | MDA-MB-231 breast 86.8% | RXF 393 renal 107% | SF-268 CNS 99.1% | SF-295 CNS 92.9% | UACC-257 melanoma 98.6% | M14 melanoma 99.1% | HCT-15 colon 99.7% | HT29 colon 95.4% | SNB-75 CNS 83.7% | SNB-19 CNS 105% | U251 CNS 94.5% | PC-3 prostate 90.1% | SK-MEL-5 melanoma 96.3% | UACC-62 melanoma 93.9% | LOX IMVI melanoma 93% | SK-MEL-28 melanoma 101%

COc1ccc(CN2C(=O)/C(=C\c3cc(OC)c(OC)c(OC)c3)c3cc(OC)ccc32)cc1
inactive: MALME-3M melanoma 36.4% | MDA-MB-231 breast 11.1% | SF-295 CNS 39.7% | UACC-257 melanoma 25.7% | SNB-75 CNS 28.3% | SNB-19 CNS 59.8% | PC-3 prostate 28.9%
active: DU-145 prostate 7.67% | K-562 leukemia 1.94% | RXF 393 renal -53% | SF-268 CNS 7.98% | M14 melanoma -28% | HCT-15 colon -36.6% | HT29 colon -25.3% | U251 CNS -48% | SK-MEL-5 melanoma 1.57% | UACC-62 melanoma -10.4% | LOX IMVI melanoma -71.8% | SK-MEL-28 melanoma -31.8%

COc1cc(OC)c(/C=C/S(=O)(=O)Cc2cnc(OC)c(N)c2)c(OC)c1
inactive: MALME-3M melanoma 67.3% | MDA-MB-231 breast 11.9% | RXF 393 renal 45.5% | SF-268 CNS 38% | UACC-257 melanoma 62.4% | M14 melanoma 10.1% | SNB-75 CNS 42.1% | SNB-19 CNS 31.3% | U251 CNS 10.5% | PC-3 prostate 27.8% | UACC-62 melanoma 40.1% | SK-MEL-28 melanoma 56.2%
active: DU-145 prostate 1.99% | K-562 leukemia 9.4% | SF-295 CNS 2.57% | HCT-15 colon 9.83% | HT29 colon 0.841% | SK-MEL-5 melanoma -24.8% | LOX IMVI melanoma 8.96%

CCOC(=O)c1c2c(n3ccc(NC(=O)CCN4CCOCC4)cc13)C(=O)c1ncccc1C2=O
inactive: DU-145 prostate 45.8% | K-562 leukemia 19.8% | MALME-3M melanoma 42.6% | MDA-MB-231 breast 26% | RXF 393 renal 63% | SF-268 CNS 39% | SF-295 CNS 49.3% | UACC-257 melanoma 32% | M14 melanoma 24.6% | HCT-15 colon 33.9% | HT29 colon 32.7% | SNB-75 CNS 52.7% | SNB-19 CNS 54.6% | U251 CNS 41.5% | PC-3 prostate 51% | SK-MEL-5 melanoma 42.3% | UACC-62 melanoma 27.7% | LOX IMVI melanoma 15% | SK-MEL-28 melanoma 77.8%

C[C@@H]1CCC2=C(CCC[C@]2(C)C(=O)O)[C@@]1(C)CCc1ccoc1
inactive: DU-145 prostate 108% | K-562 leukemia 116% | MALME-3M melanoma 110% | MDA-MB-231 breast 90% | RXF 393 renal 105% | SF-268 CNS 95.1% | SF-295 CNS 102% | UACC-257 melanoma 82.9% | M14 melanoma 103% | HCT-15 colon 102% | HT29 colon 86.9% | SNB-75 CNS 95.7% | SNB-19 CNS 92.9% | U251 CNS 85.4% | PC-3 prostate 87.4% | SK-MEL-5 melanoma 95.4% | UACC-62 melanoma 85.3% | LOX IMVI melanoma 98.4% | SK-MEL-28 melanoma 115%
